The record followed here is PubChem BioAssay (NCI).

What all share (assay): NCI-60 one-dose screen, 48 h (100 = growth as untreated, 0 = no growth, -100 = all killed)
One assay deals with HCT-15 colon. The conditions noted are these: 10 µM.
Another assay concerns HT29 colon. The conditions noted are these: 10 µM.
The next assay relates to SNB-19 CNS. The conditions noted are these: 10 µM.
In another assay the test system is U251 CNS. The conditions noted are these: 10 µM.
The next assay has as its system SK-MEL-5 melanoma. The conditions noted are these: 10 µM.
A further assay deals with UACC-62 melanoma. The conditions noted are these: 10 µM unless noted.
In a further assay the test system is LOX IMVI melanoma. The conditions noted are these: 10 µM.
A further assay has as its system SK-MEL-28 melanoma. The conditions noted are these: 10 µM.
Another assay has as its system SNB-75 CNS. The conditions noted are these: 10 µM.
In the next assay the test system is PC-3 prostate. The conditions noted are these: 10 µM.

Each structure is given as a SMILES string. Values joined by “and” are separate entries in the source; they are usually repeats but may differ in a detail not shown here. Equal entries are not always repeated. This is part of a sample that, as a whole, favours compounds with a hit. Of some 83,000 tested, about 20% had one in any assay.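 Percent growth is the endpoint: 0 to 100 indicates growth inhibition (40 means 60% inhibition), 0 means no net growth, and negative values indicate cell death.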 Active and inactive are the calls of the source. How the source made its calls: active means growth percent below 10; inactive means the rest.

For `O=C1C=Cc2ccccc2C1=O`, the growth was 46.9% (inactive) with HCT-15 colon; 112% (inactive) with HT29 colon; 72.7% (inactive) in the assay on SNB-19 CNS; 74.2% (inactive) with U251 CNS; 31.3% (inactive) with SK-MEL-5 melanoma; 100% (inactive) in the assay on UACC-62 melanoma. Also, the growth was 90% (inactive) in the assay with LOX IMVI melanoma and 53.2% (inactive) with SK-MEL-28 melanoma.
As to `O=[N+]([O-])/C=C\c1ccc2c(c1)OCO2`, the growth was 78.4% (inactive) with HCT-15 colon; 58.2% (inactive) with HT29 colon; 102% (inactive) with SNB-19 CNS; 71.1% (inactive) with U251 CNS; 94.3% (inactive) in the assay with SK-MEL-5 melanoma; 82.5% (inactive) in the assay on UACC-62 melanoma. Besides, the growth with LOX IMVI melanoma is 18.9% (inactive).
For the compound `Cc1cc(C)c(C[N+](C)(C)C)c(C)c1C`, the growth was 7.64% (active) with HCT-15 colon; 3.52% (active) with HT29 colon; 8.87% (active) in the assay on SNB-75 CNS; 16.1% (inactive) in the assay on SNB-19 CNS; 1.76% (active) with U251 CNS; 5.57% (active) in the assay on SK-MEL-5 melanoma. Moreover, in the assay with LOX IMVI melanoma, the growth was -28.2% (active).
As for `O=C1C(=O)c2ccccc2-c2ccccc21`, the growth in the assay with HCT-15 colon was -69.5% (active); in the assay with HT29 colon, -16.1% (active); in the assay on SNB-75 CNS, -100% (active); in the assay with SNB-19 CNS it was -78.6% (active); with U251 CNS, -87.8% (active); in the assay with SK-MEL-5 melanoma, -95.7% (active). For the same compound, the results for the growth in the assay on UACC-62 melanoma, with LOX IMVI melanoma and in the assay with SK-MEL-28 melanoma were -67.4% (active), -58.5% (active) and -91.2% (active), respectively.
As for `COC1CC2C=C(C)/C=C/C=C/C(=O)NC(c3ccccc3)C/C=C/CCC(O)CC(=O)C2=C1O` (configuration not stated), the growth is -85.2% (active) with HCT-15 colon; -83.7% (active) with HT29 colon; -89.9% (active) in the assay with SNB-75 CNS; -27.1% (active) with SNB-19 CNS; -91.1% (active) in the assay with PC-3 prostate; -97.2% (active) in the assay on SK-MEL-5 melanoma. Also, the figures for the growth in the assay on UACC-62 melanoma, in the assay with LOX IMVI melanoma and in the assay with SK-MEL-28 melanoma were -89.3% (active), -91.6% (active) and -80.9% (active), respectively.
On to `COc1cc([N+](=O)[O-])c2ncccc2c1[N+](=O)[O-]`, for which the growth is 68.9% (inactive) in the assay with HCT-15 colon; 61.3% (inactive) with SNB-75 CNS; 96% (inactive) in the assay on SNB-19 CNS; 41.9% (inactive) in the assay with U251 CNS; 95.6% (inactive) in the assay with SK-MEL-5 melanoma; 74% (inactive) in the assay with UACC-62 melanoma. The growth in the assay with LOX IMVI melanoma is 12.2% (inactive); in the assay on SK-MEL-28 melanoma it was 90.9% (inactive).
On to `COc1ccccc1[As]=[As]c1ccccc1OC` (configuration not stated), for which the growth in the assay with HCT-15 colon is -87.2% (active); in the assay on HT29 colon, -76.9% (active); in the assay on SNB-75 CNS, -91.8% (active); in the assay with SNB-19 CNS, -84.5% (active); in the assay on U251 CNS, -83.3% (active); in the assay on SK-MEL-5 melanoma, -99.3% (active). For the same compound, the growth with UACC-62 melanoma was -84.6% (active); with LOX IMVI melanoma, -97.3% (active); with SK-MEL-28 melanoma it was -83% (active).
For the compound `O=[N+]([O-])/C=C/c1ccc(Cl)cc1[N+](=O)[O-]`, the growth was -37.1% (active) with HCT-15 colon; -91.6% (active) in the assay with HT29 colon; 55.4% (inactive) in the assay with SNB-75 CNS; 71.8% (inactive) in the assay on SNB-19 CNS; -39.8% (active) with U251 CNS; 81.4% (inactive) in the assay with SK-MEL-5 melanoma. Moreover, the growth with UACC-62 melanoma was 73.7% (inactive); in the assay on LOX IMVI melanoma, -94.1% (active); in the assay on SK-MEL-28 melanoma, 85% (inactive).
Turning to `COc1cc2c3cc1Oc1c(OC)c(OC)cc4c1C(Cc1ccc(cc1)Oc1cc(ccc1O)CC3N(C)CC2)N(C)CC4` (configuration not stated), the growth with UACC-62 melanoma was -16.8% [100 µM] (active) and -81.7% [100 µM] (active).
As to `O=c1[nH]c2ccccc2n1C1CCN(CCCC(c2ccc(F)cc2)c2ccc(F)cc2)CC1`, the growth in the assay with HCT-15 colon is 37.7% (inactive) and -3.08% (active); in the assay with HT29 colon, 9.69% (active) and -2.65% (active); in the assay on SNB-75 CNS it was 77.1% (inactive) and 106% (inactive); in the assay on SNB-19 CNS, 77.9% (inactive) and 68.2% (inactive); in the assay with U251 CNS, -1.25% (active) and 17.5% (inactive); in the assay with SK-MEL-5 melanoma, 23.6% (inactive) and -86.5% (active). Besides, the growth was 38.4% (inactive) and 30.3% (inactive) in the assay on UACC-62 melanoma; 15.6% (inactive) and -22.7% (active) in the assay with LOX IMVI melanoma; 82.2% (inactive) and -53.2% (active) in the assay with SK-MEL-28 melanoma.
Consider `Cc1ccc(NC(=O)CBr)cc1`, for which the growth in the assay on HCT-15 colon was 96.6% (inactive); in the assay with HT29 colon, 115% (inactive); in the assay with SNB-75 CNS, 97.1% (inactive); in the assay with SNB-19 CNS, 96.8% (inactive); with PC-3 prostate it was 96.4% (inactive); with SK-MEL-5 melanoma, 96.4% (inactive). Also, the results for the growth in the assay on UACC-62 melanoma, in the assay with LOX IMVI melanoma and in the assay on SK-MEL-28 melanoma were 86.8% (inactive), 49.8% (inactive) and 102% (inactive), respectively.
In the case of `NNc1ccccc1`, the growth in the assay with HCT-15 colon is 82.3% (inactive); in the assay on HT29 colon it was 96.9% (inactive); in the assay with SNB-75 CNS, 93.2% (inactive); in the assay on SNB-19 CNS, 96.7% (inactive); with U251 CNS, 103% (inactive); in the assay with SK-MEL-5 melanoma, 87.9% (inactive). The growth is 40.4% (inactive) with UACC-62 melanoma, 65.3% (inactive) with LOX IMVI melanoma and 107% (inactive) with SK-MEL-28 melanoma.
In the case of `COc1cc(/C=C/[N+](=O)[O-])cc(Br)c1OC`, the growth with HCT-15 colon was 7.99% (active); in the assay on SNB-75 CNS, 19.5% (inactive); in the assay on SNB-19 CNS it was 49% (inactive); in the assay with U251 CNS, -21.2% (active); in the assay with PC-3 prostate it was 31.1% (inactive); with SK-MEL-5 melanoma, 24.5% (inactive). Moreover, the values for the growth in the assay with UACC-62 melanoma and in the assay on LOX IMVI melanoma were -5.62% (active) and -100% (active), respectively.
Turning to `Cc1cc(C(C)(C)c2ccc(O)c(C)c2)ccc1O`, the growth in the assay with HCT-15 colon is 93.9% (inactive); in the assay with SNB-75 CNS, 73.7% (inactive); in the assay on SNB-19 CNS it was 100% (inactive); in the assay on U251 CNS, 86.6% (inactive); with SK-MEL-5 melanoma, 88% (inactive); in the assay on UACC-62 melanoma, 79.3% (inactive). Besides, the growth with LOX IMVI melanoma is 85.3% (inactive).
`CCOC(=O)c1[nH]cnc1/N=N/N(C)N`: the growth in the assay with UACC-62 melanoma was 75.8% [100 µM] (inactive) and -1.61% [100 µM] (active).
Consider `O=[N+]([O-])c1ccc(N(CCO)CCO)c2c1no[n+]2[O-]`, for which the growth was -78.6% (active) in the assay on HT29 colon; -39.3% (active) with SNB-75 CNS; -17.9% (active) in the assay on SNB-19 CNS; -69.2% (active) in the assay on U251 CNS; -73.9% (active) in the assay with SK-MEL-5 melanoma; -41.6% (active) with UACC-62 melanoma. For the same compound, the growth is -26.5% (active) in the assay on LOX IMVI melanoma and -8.85% (active) in the assay with SK-MEL-28 melanoma.
`CCOP(=O)(OCC)C(O)c1ccccc1Cl` (configuration not stated): the growth with HCT-15 colon is 88.8% (inactive); in the assay with HT29 colon, 105% (inactive); in the assay with SNB-75 CNS it was 98.5% (inactive); in the assay on SNB-19 CNS, 105% (inactive); with U251 CNS it was 99.5% (inactive); in the assay with SK-MEL-5 melanoma, 103% (inactive). The growth with UACC-62 melanoma was 108% (inactive); in the assay on LOX IMVI melanoma it was 97.9% (inactive); in the assay with SK-MEL-28 melanoma, 114% (inactive).
